# Screening data from PubChem.
# TDP1 cell noCPT – qHTS for Inhibitors of human tyrosyl-DNA phosphodiesterase 1 (TDP1): qHTS in cells in absence of CPT | DT40 Tdp1-/- hTDP1 cells, no CPT, ATP luminescence, 48 h | Potency, µM (top dose mostly 46.2 µM), actives largely listed as inhibitors | 420,000 compounds, 15% hits | AID 686978, 2013; note: nearly all actives have a fitted effect of over 55% in size
#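 Camptothecin absent (DMSO only). Human TDP1-complemented DT40 knockout cells, 400 cells/well, 37 °C for minimum 48 hr; ATP measured via CellTiter-Glo, 30 min dark incubation, luminescence.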
# DT40 TDP1 CPT – qHTS for Inhibitors of human tyrosyl-DNA phosphodiesterase 1 (TDP1): qHTS in cells in presence of CPT; chicken DT40 Tdp1-/-;hTDP1 cells + 20 nM CPT, ATP luminescence, 48 h; Potency, µM (top dose mostly 46.2 µM), most hits filed as inhibitors; 420,000 compounds, 12% hits; note: nearly all actives have a fitted effect of over 55% in size
#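 Chicken DT40 Tdp1-/- cells stably complemented with human TDP1 were seeded at 400 cells/well in medium containing 20 nM camptothecin, exposed to pin-transferred compounds, and grown at 37 °C for at least 48 hr. Viability was read as ATP luminescence.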
# HT1080-NT tox – qHTS for induction of synthetic lethality in tumor cells producing 2HG: qHTS for the HT-1080-NT fibrosarcoma cell line. HT-1080-NT fibrosarcoma viability, CellTiter-Glo ATP luminescence, 48 h. Potency, µM (highest dose often 46.1 µM), actives largely listed as cytotoxic. 360,000 compounds, 1.6% hits. AID 686970, 2013;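 note: NT is the 2HG producing partner of a matched IDH1 knockdown line; nearly all actives have a fitted effect of over 55% in size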
#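 Viability by CellTiter-Glo luminescence after 48 h compound exposure at 37C of HT-1080-NT cells (750/well, RPMI, 5% FBS). % activity scaled between DMSO wells and medium-only wells, then curve-fitted and categorized by curve class.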
# uPA generation – qHTS for Inhibitors of Cell Surface uPA Generation. cell surface uPA generation assay, qHTS. 330,000 compounds, 0.31% hits. AID 540303, 2011. Potency, µM (titrated, usually from 38.3 µM), actives largely listed as inhibitors; active = well fitted inhibition curve with a large enough effect; inconclusive = small, poorly fitted or top-dose-only effect; inactive = no such curve, though single readings can be large or run the other way; tested in mouse RAW 264.7 cells; note: nearly all actives have a fitted effect of over 55% in size
# IL1B secr inh – qHTS for Inhibitors of Inflammasome Signaling: IL-1-beta AlphaLISA Primary Screen | activity change, % at 57.5 µM | THP-1 LPS/ATP IL-1B secretion, AlphaLISA, 16 h; stronger effect = lower value | 360,000 compounds, 4.7% hits; in the data active = activity change below about -50%; inconclusive = mostly about -30% to -49%
#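 Secreted IL-1B measured by AlphaLISA bead assay after 16 h compound exposure of THP-1 cells; compounds (final up to 57.5 uM) added 1 h before LPS (250 ng/mL) and ATP (1.25 mM) stimulation; lower signal means less secretion.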
# HT1080 IDH1KD tx – qHTS for induction of synthetic lethality in tumor cells producing 2HG: qHTS for the HT-1080-IDH1KD cell line | Potency, µM (doses to about 46.1 µM), actives largely listed as cytotoxic | HT-1080 IDH1 knockdown viability, ATP luminescence, 48 h | 360,000 compounds, 2% hits
#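 CellTiter-Glo luminescence after 48 h compound exposure at 37 degrees C of IDH1-knockdown HT-1080 cells in 5% FBS RPMI. %Activity scaled between DMSO wells and cell-free media wells, with curves fitted and assigned curve classes.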
# Hits are given with their value; . = inactive; ? = inconclusive; / = not tested or not shown. Sampled rows, rich in hits. Any-hit rate of the full collection: about 19%. Unless noted, calls come from the whole dose curve; as a rule, active = well fitted curve in the direction sought with a large enough effect; inconclusive = small, poorly fitted or top-dose-only effect, or another doubt; inactive = no such curve, though single readings can be large; an effect the other way counts as inactive or inconclusive.
SMILES,TDP1 cell noCPT,DT40 TDP1 CPT,HT1080-NT tox,uPA generation,IL1B secr inh,HT1080 IDH1KD tx
O=c1oc2ccccc2c(Nc2ccc3ccccc3c2)c1[N+](=O)[O-],?,15µM,?,.,.,?
CCOc1cc(CN2CCN(c3cccc(C(F)(F)F)c3)CC2)ccc1OC,16.4µM,?,.,.,-56.3,.
CC1CN(c2ccnc3cc(Cl)ccc23)CC(C)O1 (stereo not drawn),12µM,?,.,.,.,.
COc1ccc(CNC(=O)COC(=O)c2ccc(S(=O)(=O)NCc3ccco3)cc2)cc1,.,.,.,.,.,.
O=C(N/N=C/c1cccc(NC(=O)c2ccc(Cl)cc2)c1)c1ccc(O)cc1,15µM,?,.,?,?,.
Cc1ccc(-c2nc3ccccc3c(=O)n2O)cc1,.,.,.,.,.,.
O=C(Nc1ccccc1Br)N1CCC(CN2CCCC2)CC1,.,.,/,/,/,/
COc1ccc(OCC(=O)Nc2cc(OC)cc(OC)c2)cc1,.,.,.,.,.,.
O=C(CC1(O)C(=O)N(Cc2ccc3c(c2)OCO3)c2ccccc21)c1ccccc1 (stereo not drawn),5.8µM,3.7µM,.,.,.,.
C=CCN(C(=O)c1csnn1)C(C(=O)NCc1ccc(F)cc1)c1cccs1 (stereo not drawn),?,.,.,.,.,.
C#CCN1C(=O)C(O)(CC(=O)c2ccc(OC)c(OC)c2)c2cc(Br)ccc21 (stereo not drawn),6.5µM,4.6µM,/,/,/,/
COCCN(C(=O)c1ccco1)C(C(=O)NC1CCCC1)c1cccs1 (stereo not drawn),.,.,.,.,.,.
O=Nc1c(O)n(Cc2ccc(Cl)cc2)c2ccccc12,.,.,?,.,-87.8,?
c1ccc(CNc2nc(NCc3cccs3)nc3ccsc23)cc1,12µM,18µM,?,/,-57,?
COc1ccccc1C1C(C(C)=O)=C(O)C(=O)N1c1ccc(O)cc1 (stereo not drawn),.,.,.,.,.,.
O=C(CCCCCN1C(=O)[C@@H]2Cc3ccccc3CN2C1=O)Nc1ccccc1F,?,?,.,.,.,.
O=c1c2cc(Br)ccc2nc(-c2ccccc2)n1O,?,.,.,.,.,.
CCOC(=O)N1CCN(C(=O)C[C@@H]2C[C@@]3(C(=O)OC)CC(C)(C)CC=C3N(Cc3cccc4ccccc34)C2=O)CC1,18µM,16µM,?,/,.,?
CCCOc1ccc(C(=O)N2CCN(c3ccc(N)cc3Cl)CC2)cc1,21µM,23µM,.,.,.,.
C=C(Br)Cn1c(CC)nc2ccccc21,?,.,.,.,.,.
Nc1ccccc1Nc1cc(-c2ccccc2)[nH]n1,13µM,.,?,.,-94,?
COc1cc(NC(=O)CSc2ccc(-c3sc(C)nc3C)nn2)cc(OC)c1,18µM,21µM,/,/,/,/
COc1ccc(C(=O)NCC(c2ccco2)N2CCc3ccccc32)cc1 (stereo not drawn),2.59µM,3.66µM,4.11µM,.,.,5.8µM
Cc1cccc(C)c1NC(=O)Cn1c(=O)c2cccn2c2ccccc21,.,?,.,.,.,.
Cc1onc(-c2ccccc2)c1C(=O)OCC(=O)NC(C)c1ccc(Cl)cc1 (stereo not drawn),.,?,.,.,.,.
CCOC(=O)c1cc(-c2ccccc2)n(CC(=O)NC(C)(C)C)c1C,?,?,.,.,.,.
Cc1nn(Cc2ccccc2)c(C)c1NC(=O)CSc1nc(C2CC2)nc2c1cnn2-c1ccccc1,16.4µM,16.4µM,.,.,.,.
